Reference: PubChem BioAssay (NCATS)
Records with an inconclusive call do not appear. Active and inactive are the calls of the source. The call rests on the fitted dose curve; in most records, active means well fitted curve in either direction with a large enough effect (not every such curve was filed as active); inconclusive means small, poorly fitted or top-dose-only effect, or another doubt; inactive means flat fitted curve, though single readings scatter.

Molecular target: Mitogen-activated protein kinase 10 (Mus musculus) (UniProt Q61831)
Experiment: JNK3 AlphaScreen Assay (AID 530);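 further: kinase came from lysate of stimulated human HepG2 cells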
Conditions: JNK3 lysate, c-Jun phosphorylation; series mostly up to 25.6 µM
Description: NIH Chemical Genomics Center [NCGC]
NIH Molecular Libraries Screening Centers Network [MLSCN]
The c-jun N-terminal kinase (JNK) family are serine/threonine protein kinases that phosphorylate c-jun, a component of the transcription factor […] (AP-1). JNK kinases are members of the mitogen-activated protein kinase family including the extracellular regulated kinases and p38 kinases. Three JNK genes (JNK 1, 2, and 3) have been identified in humans so far. JNK1 and JNK2 have a broad distribution and JNK3 is primarily found in neuronal tissues and cardiac myocytes.
JNK3 has been under consideration as a target for the treatment of neurodegenerative disorders. […] JNK pathway is also involved in pathological process in a mouse model of Parkinson's disease (Xia et al., 2001).
Given these potential tissue distributions and links to neuroprotection, JNK3 inhibitors should provide useful investigational tools to study the role of this kinase in several diseases including, arthritis, stroke, myocardial infarction, ischemic injury and Parkinson's disease.
A homogeneous AlphaScreen is developed to measure the activity of JNK3. AlphaScreen is a two bead-based proximity-dependent chemical energy transfer luminescent assay platform. The phosphorylation of a biotinylated c-jun substrate by JNK3 can be detected with an antibody raised against phosphorylated c-jun. This process brings streptavidin donor beads and Protein-A acceptor beads to within a proximity range of <200 nm, and subsequently lead a chemical luminescent reaction upon exciting donor beads with 680 nm laser excitation light. Inhibition of JNK3 activity by small molecules and subsequent decrease in the antibody binding to biotinylated c-jun could attenuate or abolish this chemical luminescent reaction.
Yang DD, Kuan CY, Whitmarsh AJ, Rincon M, Zheng TS, Davis RJ, Rakic P and Flavell RA (1997) Absence of excitotoxicity-induced apoptosis in the hippocampus of mice lacking the Jnk3 gene. Nature 389:865-870. [PMID: 9349820]
Herdegen T, Claret FX, Kallunki T, Martin-Villalba A, Winter C, Hunter T, and Karin M (1998) Lasting N-terminal phosphorylation of c-Jun and activation of c-Jun N-terminal kinases after neuronal injury. J.Neurosci. 18:5124-5135. [PMID: 9651196]
Xia XG, Harding T, Weller M, Bieneman A, Uney JB and Schulz JB (2001) Gene transfer of the JNK interacting protein-1 protects dopaminergic neurons in the MPTP model of Parkinson's disease. Proc.Natl.Acad.Sci.U.S.A. 98:10433-10438.
NCGC Assay Protocol Summary:
GST-cJun (1-79) (Stratagene, La Jolla CA, #205145) was biotnylated by PerkinElmer (PerkinElmer-BioSignalInc. Montreal, Canada) and was detectable by the streptavidin Donor beads. Anti-(phospho)cJun (Ser73) antibody was from UpState (Charlottesvilles, VA, #06-659). JNK3-containing lysates were generated from HepG2 cells and pre-activated by interleukin1-beta and tumor necrosis factor alpha. All reagents were stored at -20 C before using. Phosphorylated biotinylated-GST-cJun was recognized by Anti-(phospho)cJun (Ser73) antibody and this process brings acceptor and donor beads together. Therefore JNK3 phosphorylation of cJun can be measured by Alpha reading by EnVision (PerkinElmer, Boston, MA).
The composition of kinase buffer was (in mM) 20 tris- HCl (pH 7.6) 10 MgCl2, 1 DTT, and 0.1 Na3VO4 and 0.01% Tween-20. Beads were diluted in detection buffer containing (in mM) 20 tris-HCl (pH 7.7), 20 NaCl and 80 EDTA and 0.3% BSA. The assay was performed at room temperature. All compounds were screened as titrations from 0.6 nM to 46 uM final concentration. The assay was performed in 1536-well format (white solid bottom and untreated) as follows:
Sequence,Parameter,Value,Description
1,Reagent,3 uL,Biotin-GST-cJun, Anti-(phospho)cJun and pre-activated JNK3-containing lysates
2,Compound,23 nL,Final concentration was 0.6nM to 46uM
3,Time,15 minutes,Room Temperature
4,Reagent,1 uL,ATP final concentration 10uM
6,Reagent,0.5 uL,2ng/well bead mixture
[…]

Potency, inactive:
CC[C@H](Cc1c(I)cc(I)c(N)c1I)C(=O)O
Cc1cccc(C)c1NC(=O)[C@H](C)N
N[C@H](Cc1cc(I)c(Oc2cc(I)c(O)c(I)c2)c(I)c1)C(=O)O
CC(C)(N=NC(C)(C)C(=N)N)C(=N)N
C[N+]12CCC(CC1)[C@@H](OC(=O)C(O)(c1ccccc1)c1ccccc1)C2
CC(=O)N[C@H](CS)C(=O)O
C[C@@]12CC[C@@H]3c4ccc(O)cc4CC[C@H]3[C@H]1C[C@@H](O)[C@H]2O
CO[C@]1(NC(=O)Cc2cccs2)C(=O)N2C(C(=O)O)=C(COC(N)=O)CS[C@H]21
O=c1cc(-c2cccc(O)c2)oc2cc(O)ccc12
NCc1ccccc1CC(=O)N[C@@H]1C(=O)N2C(C(=O)O)=C(CSc3nnnn3CC(=O)O)CS[C@@H]12
CN1CCN([C@@H](c2ccccc2)c2ccc(Cl)cc2)CC1
CCN(CC)[C@@H](C)CN1c2ccccc2Sc2ccccc21
C=C(C)[C@H]1CC[C@]2(C(=O)O)CC[C@]3(C)[C@@H](CC[C@H]4[C@@]5(C)CC[C@@H](O)C(C)(C)[C@@H]5CC[C@@]43C)[C@H]12
COc1ccc(C[C@@](C)(N)C(=O)O)cc1OC
CO[C@@H]1C[C@H](O[C@H]2[C@@H](C)[C@H](O[C@@H]3O[C@@H](C)C[C@@H](N(C)C)[C@@H]3OC(C)=O)[C@H](C)C[C@]3(CO3)C(=O)[C@H](C)[C@H](OC(C)=O)[C@H](C)[C@H](C)OC(=O)[C@@H]2C)O[C@H](C)[C@@H]1OC(C)=O
CC(=O)Nc1cc2ccccc2oc1=O
Cc1ccc2c(c1)c1c3n2CCN[C@H]3CCC1
CCCC[C@H](CC)CN1CN(C[C@@H](CC)CCCC)CC(C)(N)C1
Nc1ncn([C@H]2O[C@@H](CO)[C@@H](O)[C@@H]2O)c(=O)n1
CC(C)(CS)C(=O)N1CCC[C@H]1C(=O)O
CC(C)(CO)[C@H](O)C(=O)NCCCO
CC(=O)O[C@H]1C[C@@]2(C)[C@H](C[C@@H](O)[C@H]3[C@@]4(C)CC[C@@H](O)[C@@H](C)[C@H]4CC[C@@]32C)C1=C(CCC=C(C)C)C(=O)O
C1CCN2C[C@@H]3C[C@@H](CN4CCCC[C@H]34)[C@H]2C1
CCN1CCN(C(=O)N[C@H](C(=O)N[C@@H]2C(=O)N3[C@@H]2SC(C)(C)[C@@H]3C(=O)O)c2ccccc2)C(=O)C1=O
Nc1nc(=S)c2ncn([C@H]3O[C@@H](CO)[C@@H](O)[C@@H]3O)c2[nH]1
COc1ccccc1OC[C@H](O)CO
CC(=O)[C@@]1(O)CC[C@H]2[C@H]3C[C@@H](C)C4=CC(=O)C=C[C@]4(C)[C@@]3(F)[C@@H](O)C[C@]21C
C#C[C@]1(O)CC[C@@H]2[C@H]3CCC4=CCCC[C@@H]4[C@@H]3CC[C@@]21C
C[N+]1(C)CC[C@@H](OC(=O)[C@@](O)(c2ccccc2)C2CCCC2)C1
COCC(=O)Nc1c(I)c(C(=O)NC[C@@H](O)CO)c(I)c(C(=O)N(C)C[C@@H](O)CO)c1I
CNC[C@H](O)c1ccc(OC(=O)C(C)(C)C)c(OC(=O)C(C)(C)C)c1
Cc1ccccc1N1C(=O)c2cc(S(N)(=O)=O)c(Cl)cc2N[C@H]1C
O=C(O)[C@@H]1[C@@H]2C[C@H]3c4[nH]c5ccccc5c4CCN3C[C@@H]2CC[C@@H]1O
Cn1nnnc1SCC1=C(C(=O)O)N2C(=O)[C@@H](NC(=O)[C@@H](O)c3ccccc3)[C@@H]2SC1
CC(=C(CCOP(=O)(O)O)SC(=O)c1ccccc1)N(C=O)Cc1cnc(C)nc1N
CO[C@H]1[C@@H](OC(N)=O)[C@H](O)[C@@H](Oc2ccc3c(O)c(NC(=O)c4ccc(O)c(CC=C(C)C)c4)c(=O)oc3c2C)OC1(C)C
NC[C@@H]1O[C@H](O[C@H]2[C@H](O)[C@@H](O[C@H]3[C@H](O)[C@H](N)C[C@H](N)[C@H]3O[C@@H]3O[C@H](CO)[C@@H](O)[C@H](O)[C@@H]3N)O[C@H]2CO)[C@@H](N)[C@H](O)[C@@H]1O
CN(C)c1ccc(O)c2c1C[C@H]1C[C@H]3[C@@H](N(C)C)C(=O)C(C(N)=O)=C(O)[C@]3(O)C(=O)C1=C2O
CC1(C)S[C@@H]2[C@H](NC(=O)C(N)c3ccccc3)C(=O)N2[C@H]1C(=O)O (stereo not given in full)
Clc1ccc([C@H](Cn2ccnc2)OCc2c(Cl)cccc2Cl)c(Cl)c1
